Test results published in the supplement of paper PMC11732987, “Enantioselective OTUD7B fragment discovery through chemoproteomics screening and high-throughput optimisation” (Communications Chemistry, 2025).

Experiments:
Experiment in all cases: log2 ratio of Biotin-Ahx-Ub-VS probe labelling (fragment/DMSO); higher = less target engagement (more negative = stronger competition), active = hit call of the paper (q ≤ 0.05, log2 ratio ≤ -1)
Conditions in all cases: compound concentration: 200 uM; treatment time: 3 h
USP42 = target: T1, USP42 (UniProt Q9H9J4)
T1 sequence (whole entry): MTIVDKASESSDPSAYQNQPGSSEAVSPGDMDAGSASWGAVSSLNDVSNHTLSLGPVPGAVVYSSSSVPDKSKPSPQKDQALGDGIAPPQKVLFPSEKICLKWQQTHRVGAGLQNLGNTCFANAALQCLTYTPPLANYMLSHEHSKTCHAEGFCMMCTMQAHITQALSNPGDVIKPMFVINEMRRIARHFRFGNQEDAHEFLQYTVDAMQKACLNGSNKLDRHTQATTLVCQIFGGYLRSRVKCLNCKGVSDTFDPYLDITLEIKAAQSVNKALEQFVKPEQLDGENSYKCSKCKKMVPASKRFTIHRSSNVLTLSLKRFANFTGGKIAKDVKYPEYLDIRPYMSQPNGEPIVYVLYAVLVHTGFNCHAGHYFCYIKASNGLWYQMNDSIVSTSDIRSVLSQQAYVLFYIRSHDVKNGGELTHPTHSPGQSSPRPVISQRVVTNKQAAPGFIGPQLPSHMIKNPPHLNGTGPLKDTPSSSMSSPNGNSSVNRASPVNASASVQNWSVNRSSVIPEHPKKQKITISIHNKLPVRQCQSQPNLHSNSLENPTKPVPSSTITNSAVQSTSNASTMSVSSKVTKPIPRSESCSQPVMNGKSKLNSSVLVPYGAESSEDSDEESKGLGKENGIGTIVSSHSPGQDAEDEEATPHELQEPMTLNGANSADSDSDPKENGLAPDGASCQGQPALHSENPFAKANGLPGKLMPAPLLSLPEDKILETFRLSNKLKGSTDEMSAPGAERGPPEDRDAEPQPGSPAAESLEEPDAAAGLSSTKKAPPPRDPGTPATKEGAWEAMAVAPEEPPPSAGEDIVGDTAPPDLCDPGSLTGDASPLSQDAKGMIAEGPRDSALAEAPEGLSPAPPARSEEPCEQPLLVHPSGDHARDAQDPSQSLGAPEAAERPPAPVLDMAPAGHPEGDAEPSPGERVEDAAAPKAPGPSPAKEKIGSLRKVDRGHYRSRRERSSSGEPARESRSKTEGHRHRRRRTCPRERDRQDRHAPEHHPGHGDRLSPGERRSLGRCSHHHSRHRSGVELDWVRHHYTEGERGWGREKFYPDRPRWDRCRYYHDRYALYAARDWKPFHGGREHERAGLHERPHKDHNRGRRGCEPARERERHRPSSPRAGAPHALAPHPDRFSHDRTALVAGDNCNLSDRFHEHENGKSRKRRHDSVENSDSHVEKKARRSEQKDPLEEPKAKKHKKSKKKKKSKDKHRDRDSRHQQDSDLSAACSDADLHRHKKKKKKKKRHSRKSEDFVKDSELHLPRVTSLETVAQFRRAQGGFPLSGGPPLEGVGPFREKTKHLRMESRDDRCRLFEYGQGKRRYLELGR
Outline: (§1)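 Triplicate samples of HEK293T lysate, 495 µg each, received fragment at 200 µM or vehicle for 3 h, followed by Biotin-Ahx-Ub-VS (0.5 µM final) for 1 h. After NeutrAvidin enrichment of labelled DUBs and LysC/trypsin digestion, peptides were run by diaPASEF LC-MS/MS. The values are average log2 fragment/vehicle ratios from global-median-normalised Spectronaut label-free quantities, tested by unpaired t-test on proteins having ≥2 unique peptides.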

USP46 = USP46 (UniProt P62068)
Outline: as §1

USP47 = target: T2, USP47 (UniProt Q96K76)
T2 sequence (whole entry): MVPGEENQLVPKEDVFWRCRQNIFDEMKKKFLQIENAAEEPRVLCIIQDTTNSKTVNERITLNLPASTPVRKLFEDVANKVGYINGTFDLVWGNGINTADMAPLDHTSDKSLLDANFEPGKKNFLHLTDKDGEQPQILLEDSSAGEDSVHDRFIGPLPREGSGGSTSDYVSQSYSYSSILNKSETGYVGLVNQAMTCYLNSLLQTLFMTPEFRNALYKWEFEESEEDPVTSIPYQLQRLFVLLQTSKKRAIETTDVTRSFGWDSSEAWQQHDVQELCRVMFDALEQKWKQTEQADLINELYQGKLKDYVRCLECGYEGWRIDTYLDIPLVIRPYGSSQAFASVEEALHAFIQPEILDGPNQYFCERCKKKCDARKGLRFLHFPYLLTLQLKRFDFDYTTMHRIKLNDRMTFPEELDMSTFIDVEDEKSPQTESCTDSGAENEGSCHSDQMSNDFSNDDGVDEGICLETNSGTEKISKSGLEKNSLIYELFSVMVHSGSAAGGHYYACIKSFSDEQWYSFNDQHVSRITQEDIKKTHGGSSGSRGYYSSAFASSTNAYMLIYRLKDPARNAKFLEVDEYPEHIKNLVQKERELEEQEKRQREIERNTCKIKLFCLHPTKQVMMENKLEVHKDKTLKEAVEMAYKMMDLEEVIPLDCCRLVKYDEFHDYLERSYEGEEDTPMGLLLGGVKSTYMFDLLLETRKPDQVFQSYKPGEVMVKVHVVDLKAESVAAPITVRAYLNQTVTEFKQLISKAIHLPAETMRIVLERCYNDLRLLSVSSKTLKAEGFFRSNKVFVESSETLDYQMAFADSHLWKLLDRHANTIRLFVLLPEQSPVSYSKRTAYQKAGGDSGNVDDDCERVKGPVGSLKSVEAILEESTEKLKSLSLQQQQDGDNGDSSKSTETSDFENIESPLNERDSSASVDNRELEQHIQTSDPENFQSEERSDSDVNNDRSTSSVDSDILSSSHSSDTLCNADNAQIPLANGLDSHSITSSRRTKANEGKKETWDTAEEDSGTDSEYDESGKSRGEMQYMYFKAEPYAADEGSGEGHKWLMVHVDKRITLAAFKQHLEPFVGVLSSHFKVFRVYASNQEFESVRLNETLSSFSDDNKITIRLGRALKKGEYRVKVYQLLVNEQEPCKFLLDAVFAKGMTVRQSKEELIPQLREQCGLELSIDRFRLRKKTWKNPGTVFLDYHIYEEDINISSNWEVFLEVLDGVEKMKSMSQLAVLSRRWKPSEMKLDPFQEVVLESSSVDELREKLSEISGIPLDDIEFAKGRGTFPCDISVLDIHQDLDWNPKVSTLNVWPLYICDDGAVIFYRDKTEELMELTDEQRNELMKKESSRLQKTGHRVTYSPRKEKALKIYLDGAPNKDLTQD
Outline: as §1

USP48 = target: T3, USP48 (UniProt Q86UV5)
T3 sequence (whole entry): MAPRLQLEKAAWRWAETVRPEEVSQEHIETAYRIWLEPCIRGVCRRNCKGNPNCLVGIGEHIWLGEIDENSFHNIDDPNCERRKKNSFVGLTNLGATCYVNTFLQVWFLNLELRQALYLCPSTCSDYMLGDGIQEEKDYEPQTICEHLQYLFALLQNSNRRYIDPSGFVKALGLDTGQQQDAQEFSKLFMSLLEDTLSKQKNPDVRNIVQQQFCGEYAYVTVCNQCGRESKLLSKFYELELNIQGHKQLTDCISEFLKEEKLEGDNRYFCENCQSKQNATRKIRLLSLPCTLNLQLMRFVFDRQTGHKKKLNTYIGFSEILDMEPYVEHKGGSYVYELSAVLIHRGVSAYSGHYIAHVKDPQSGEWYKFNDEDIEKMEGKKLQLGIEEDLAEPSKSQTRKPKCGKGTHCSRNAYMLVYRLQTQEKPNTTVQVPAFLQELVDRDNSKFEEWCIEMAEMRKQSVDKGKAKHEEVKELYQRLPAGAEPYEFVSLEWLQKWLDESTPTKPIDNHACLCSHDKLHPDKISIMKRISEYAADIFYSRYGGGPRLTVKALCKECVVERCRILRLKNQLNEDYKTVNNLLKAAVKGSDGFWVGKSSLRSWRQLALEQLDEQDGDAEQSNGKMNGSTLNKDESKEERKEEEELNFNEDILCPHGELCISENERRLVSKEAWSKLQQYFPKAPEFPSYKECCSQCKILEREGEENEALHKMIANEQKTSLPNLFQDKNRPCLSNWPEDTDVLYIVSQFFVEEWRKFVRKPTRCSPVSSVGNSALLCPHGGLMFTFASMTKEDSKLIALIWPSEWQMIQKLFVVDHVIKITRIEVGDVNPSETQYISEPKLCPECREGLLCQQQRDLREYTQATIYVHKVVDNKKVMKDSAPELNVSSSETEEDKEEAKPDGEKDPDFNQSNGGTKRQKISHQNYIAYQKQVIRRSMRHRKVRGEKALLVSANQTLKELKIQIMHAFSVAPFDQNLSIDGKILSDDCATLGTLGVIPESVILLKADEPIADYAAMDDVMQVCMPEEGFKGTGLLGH
Outline: as §1

USP5 = target: T4, USP5 (UniProt P45974)
T4 sequence (whole entry): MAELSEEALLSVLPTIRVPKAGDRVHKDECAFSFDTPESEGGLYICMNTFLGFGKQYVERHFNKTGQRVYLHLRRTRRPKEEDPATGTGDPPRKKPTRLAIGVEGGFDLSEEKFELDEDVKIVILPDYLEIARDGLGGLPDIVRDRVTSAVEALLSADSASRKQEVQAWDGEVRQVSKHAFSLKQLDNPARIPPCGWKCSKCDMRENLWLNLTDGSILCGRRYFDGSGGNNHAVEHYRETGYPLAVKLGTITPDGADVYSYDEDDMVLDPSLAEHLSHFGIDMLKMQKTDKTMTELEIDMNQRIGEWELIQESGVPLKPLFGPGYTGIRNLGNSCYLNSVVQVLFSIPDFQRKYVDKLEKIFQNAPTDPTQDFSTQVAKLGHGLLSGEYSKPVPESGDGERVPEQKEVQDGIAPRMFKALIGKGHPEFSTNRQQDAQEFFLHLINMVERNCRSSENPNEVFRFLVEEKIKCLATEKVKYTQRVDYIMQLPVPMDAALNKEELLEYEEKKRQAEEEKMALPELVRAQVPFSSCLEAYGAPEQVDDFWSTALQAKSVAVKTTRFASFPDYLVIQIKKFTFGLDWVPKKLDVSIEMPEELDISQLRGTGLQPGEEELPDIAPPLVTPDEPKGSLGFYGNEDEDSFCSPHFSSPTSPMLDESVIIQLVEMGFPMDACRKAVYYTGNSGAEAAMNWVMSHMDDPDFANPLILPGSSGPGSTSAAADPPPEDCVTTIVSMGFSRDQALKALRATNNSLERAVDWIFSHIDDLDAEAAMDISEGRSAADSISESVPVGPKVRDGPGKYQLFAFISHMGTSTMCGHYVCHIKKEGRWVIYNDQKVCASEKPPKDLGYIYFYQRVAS
Outline: as §1

USP54 = USP54 (UniProt Q70EL1)
Outline: as §1

USP7 = USP7 (UniProt Q93009)
Outline: as §1

USP8 = target: T5, USP8 (UniProt P40818)
T5 sequence (whole entry): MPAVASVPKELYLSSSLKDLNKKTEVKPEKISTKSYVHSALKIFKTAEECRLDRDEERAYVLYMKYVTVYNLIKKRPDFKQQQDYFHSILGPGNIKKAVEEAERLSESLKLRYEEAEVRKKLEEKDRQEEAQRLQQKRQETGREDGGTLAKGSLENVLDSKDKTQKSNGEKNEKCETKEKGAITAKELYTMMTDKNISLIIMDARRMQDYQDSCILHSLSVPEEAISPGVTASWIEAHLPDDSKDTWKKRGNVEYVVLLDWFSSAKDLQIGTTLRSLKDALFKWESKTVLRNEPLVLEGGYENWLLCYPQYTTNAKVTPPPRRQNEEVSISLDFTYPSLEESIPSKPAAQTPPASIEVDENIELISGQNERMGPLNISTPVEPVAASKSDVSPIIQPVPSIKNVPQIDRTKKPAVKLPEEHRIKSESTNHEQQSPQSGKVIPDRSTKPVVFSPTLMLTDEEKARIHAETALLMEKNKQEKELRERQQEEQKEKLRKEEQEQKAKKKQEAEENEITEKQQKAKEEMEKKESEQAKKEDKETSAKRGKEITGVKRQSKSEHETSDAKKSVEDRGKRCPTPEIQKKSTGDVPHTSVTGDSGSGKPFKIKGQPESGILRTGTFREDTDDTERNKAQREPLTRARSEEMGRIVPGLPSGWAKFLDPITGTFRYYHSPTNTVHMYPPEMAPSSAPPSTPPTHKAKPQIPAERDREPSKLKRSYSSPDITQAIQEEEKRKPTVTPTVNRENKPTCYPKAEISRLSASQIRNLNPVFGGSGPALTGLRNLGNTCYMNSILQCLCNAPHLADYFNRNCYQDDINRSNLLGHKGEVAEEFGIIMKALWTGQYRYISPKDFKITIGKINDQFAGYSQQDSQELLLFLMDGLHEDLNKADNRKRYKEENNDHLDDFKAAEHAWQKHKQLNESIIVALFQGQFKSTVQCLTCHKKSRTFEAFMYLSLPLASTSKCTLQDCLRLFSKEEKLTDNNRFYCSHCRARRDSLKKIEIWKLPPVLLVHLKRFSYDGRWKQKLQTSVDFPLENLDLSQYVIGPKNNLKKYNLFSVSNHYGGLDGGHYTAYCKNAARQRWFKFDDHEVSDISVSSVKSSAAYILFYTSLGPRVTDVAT
Outline: as §1

USP9X = USP9X (UniProt Q93008)
Outline: as §1

UniProt O00487 = target: UniProt O00487
Outline: as §1

Measured: log2 ratio of Biotin-Ahx-Ub-VS probe labelling

Chain of USP7 (Q93009 whole entry, looked up): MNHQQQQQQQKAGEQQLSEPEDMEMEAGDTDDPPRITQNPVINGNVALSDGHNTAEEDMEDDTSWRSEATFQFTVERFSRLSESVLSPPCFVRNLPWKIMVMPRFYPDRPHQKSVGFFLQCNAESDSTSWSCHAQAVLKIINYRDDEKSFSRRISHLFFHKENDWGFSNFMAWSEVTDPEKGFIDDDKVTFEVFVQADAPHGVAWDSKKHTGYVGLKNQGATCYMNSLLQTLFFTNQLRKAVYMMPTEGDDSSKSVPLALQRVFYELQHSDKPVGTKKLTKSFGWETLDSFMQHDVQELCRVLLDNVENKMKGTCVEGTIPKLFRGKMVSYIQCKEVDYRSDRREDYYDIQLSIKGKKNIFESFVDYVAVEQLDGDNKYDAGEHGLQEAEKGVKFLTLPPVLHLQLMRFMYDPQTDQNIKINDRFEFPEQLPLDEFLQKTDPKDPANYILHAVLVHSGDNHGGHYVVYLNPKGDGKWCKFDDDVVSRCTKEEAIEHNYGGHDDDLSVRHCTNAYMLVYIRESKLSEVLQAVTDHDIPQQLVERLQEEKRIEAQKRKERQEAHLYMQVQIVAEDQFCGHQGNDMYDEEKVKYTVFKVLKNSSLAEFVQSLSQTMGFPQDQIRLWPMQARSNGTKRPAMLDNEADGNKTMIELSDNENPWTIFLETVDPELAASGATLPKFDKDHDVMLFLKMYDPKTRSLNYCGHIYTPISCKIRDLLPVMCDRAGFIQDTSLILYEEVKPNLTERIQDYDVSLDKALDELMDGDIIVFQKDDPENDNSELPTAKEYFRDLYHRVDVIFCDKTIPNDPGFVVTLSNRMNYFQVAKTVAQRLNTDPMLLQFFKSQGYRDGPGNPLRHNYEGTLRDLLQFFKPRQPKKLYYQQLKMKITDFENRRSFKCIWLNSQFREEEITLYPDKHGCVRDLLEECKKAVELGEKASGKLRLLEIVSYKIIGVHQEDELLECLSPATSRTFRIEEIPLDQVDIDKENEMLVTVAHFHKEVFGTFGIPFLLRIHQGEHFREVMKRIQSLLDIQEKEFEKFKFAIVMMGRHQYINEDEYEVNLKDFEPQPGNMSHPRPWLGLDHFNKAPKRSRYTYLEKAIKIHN
Chain of UniProt O00487 (O00487 whole entry): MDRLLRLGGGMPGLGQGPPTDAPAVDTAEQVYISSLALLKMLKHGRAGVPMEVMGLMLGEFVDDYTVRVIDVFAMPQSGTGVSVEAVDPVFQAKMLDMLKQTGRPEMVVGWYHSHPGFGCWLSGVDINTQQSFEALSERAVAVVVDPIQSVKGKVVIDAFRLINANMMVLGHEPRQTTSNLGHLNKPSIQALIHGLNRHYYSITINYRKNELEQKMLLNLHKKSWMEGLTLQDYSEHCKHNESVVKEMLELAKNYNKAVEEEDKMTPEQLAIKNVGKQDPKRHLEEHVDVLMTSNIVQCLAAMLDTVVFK
Chain of USP9X (Q93008 whole entry): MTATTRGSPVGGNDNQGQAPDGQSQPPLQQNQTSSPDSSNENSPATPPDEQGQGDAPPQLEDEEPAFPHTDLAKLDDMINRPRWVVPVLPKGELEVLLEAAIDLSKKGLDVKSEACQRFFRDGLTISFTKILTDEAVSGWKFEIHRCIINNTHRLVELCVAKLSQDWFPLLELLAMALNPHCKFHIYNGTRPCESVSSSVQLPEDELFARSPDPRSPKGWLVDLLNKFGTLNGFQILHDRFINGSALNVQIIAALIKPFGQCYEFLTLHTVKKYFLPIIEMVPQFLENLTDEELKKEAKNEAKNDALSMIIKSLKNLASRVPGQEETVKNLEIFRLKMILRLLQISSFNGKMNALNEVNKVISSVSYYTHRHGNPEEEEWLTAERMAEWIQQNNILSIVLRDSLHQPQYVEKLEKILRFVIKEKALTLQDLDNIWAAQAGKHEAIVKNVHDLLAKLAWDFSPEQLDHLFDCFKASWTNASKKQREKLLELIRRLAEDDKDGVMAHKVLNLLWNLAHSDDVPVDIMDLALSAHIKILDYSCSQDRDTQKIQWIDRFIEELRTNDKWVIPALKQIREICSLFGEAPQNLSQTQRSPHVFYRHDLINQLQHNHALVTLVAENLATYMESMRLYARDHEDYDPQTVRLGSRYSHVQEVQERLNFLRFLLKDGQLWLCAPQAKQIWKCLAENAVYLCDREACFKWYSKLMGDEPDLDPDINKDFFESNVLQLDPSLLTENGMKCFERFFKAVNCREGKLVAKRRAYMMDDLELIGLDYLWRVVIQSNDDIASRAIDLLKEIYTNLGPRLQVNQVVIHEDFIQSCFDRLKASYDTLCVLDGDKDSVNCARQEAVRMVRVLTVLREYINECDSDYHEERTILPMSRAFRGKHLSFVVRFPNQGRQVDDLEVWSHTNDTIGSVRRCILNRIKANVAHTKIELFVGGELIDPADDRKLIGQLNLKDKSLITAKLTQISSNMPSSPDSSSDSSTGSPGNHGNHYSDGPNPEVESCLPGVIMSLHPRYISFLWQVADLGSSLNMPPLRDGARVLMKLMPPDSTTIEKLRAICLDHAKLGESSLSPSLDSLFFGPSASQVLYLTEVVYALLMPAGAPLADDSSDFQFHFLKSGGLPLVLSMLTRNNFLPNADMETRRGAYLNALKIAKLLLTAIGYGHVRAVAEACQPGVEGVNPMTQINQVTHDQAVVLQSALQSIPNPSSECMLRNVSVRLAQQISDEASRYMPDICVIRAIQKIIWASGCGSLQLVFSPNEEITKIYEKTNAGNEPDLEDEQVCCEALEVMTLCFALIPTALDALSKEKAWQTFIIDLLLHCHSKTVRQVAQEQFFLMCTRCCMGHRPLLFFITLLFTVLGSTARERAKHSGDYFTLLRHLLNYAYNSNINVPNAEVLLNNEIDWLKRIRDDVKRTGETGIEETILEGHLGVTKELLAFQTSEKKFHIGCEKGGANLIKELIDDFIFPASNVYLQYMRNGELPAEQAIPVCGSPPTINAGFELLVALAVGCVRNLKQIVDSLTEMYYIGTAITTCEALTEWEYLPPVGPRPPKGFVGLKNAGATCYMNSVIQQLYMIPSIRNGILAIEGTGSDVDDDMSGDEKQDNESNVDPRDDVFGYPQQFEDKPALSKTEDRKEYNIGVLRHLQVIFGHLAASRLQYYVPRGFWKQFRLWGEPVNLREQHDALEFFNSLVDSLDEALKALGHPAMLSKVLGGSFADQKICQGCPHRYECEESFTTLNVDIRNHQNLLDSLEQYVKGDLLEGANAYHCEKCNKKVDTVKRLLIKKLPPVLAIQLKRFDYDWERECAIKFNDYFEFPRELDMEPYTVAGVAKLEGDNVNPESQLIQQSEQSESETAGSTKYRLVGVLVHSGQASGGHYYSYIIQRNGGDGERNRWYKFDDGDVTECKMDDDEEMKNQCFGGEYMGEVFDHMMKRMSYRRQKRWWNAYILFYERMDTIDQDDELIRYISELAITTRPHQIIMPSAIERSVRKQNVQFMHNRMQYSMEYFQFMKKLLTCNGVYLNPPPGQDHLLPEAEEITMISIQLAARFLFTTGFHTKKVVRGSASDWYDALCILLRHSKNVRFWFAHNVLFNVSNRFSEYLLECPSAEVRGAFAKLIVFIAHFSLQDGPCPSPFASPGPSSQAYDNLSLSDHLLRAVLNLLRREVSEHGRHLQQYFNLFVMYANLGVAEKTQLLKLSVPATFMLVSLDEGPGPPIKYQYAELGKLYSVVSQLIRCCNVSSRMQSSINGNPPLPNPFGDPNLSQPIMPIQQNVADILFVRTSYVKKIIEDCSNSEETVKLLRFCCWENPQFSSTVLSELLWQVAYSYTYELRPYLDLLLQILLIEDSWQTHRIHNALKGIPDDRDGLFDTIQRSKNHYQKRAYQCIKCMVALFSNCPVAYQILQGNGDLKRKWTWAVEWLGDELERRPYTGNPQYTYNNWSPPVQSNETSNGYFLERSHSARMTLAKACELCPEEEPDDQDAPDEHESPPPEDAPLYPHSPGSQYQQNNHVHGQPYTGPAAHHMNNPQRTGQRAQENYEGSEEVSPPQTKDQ
Chain of USP46 (P62068 whole entry): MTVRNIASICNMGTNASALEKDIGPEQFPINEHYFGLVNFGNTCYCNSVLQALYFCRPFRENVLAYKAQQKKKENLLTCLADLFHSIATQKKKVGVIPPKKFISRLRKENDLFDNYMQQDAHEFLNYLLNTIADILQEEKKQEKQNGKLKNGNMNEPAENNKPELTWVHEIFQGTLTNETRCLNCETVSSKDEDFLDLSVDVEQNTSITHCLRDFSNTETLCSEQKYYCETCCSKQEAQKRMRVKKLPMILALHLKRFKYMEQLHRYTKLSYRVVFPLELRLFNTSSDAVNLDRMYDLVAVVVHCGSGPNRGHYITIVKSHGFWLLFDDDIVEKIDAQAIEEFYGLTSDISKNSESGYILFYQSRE

CC1CN(c2ccc(NC(=O)CCl)cc2)CC(C)O1 (stereo not given)
inactive: USP42 0.0421 | USP46 0.0265 | USP47 -0.557 | USP48 -0.402 | USP5 -0.0419 | USP54 0.973 | USP7 -0.186 | USP8 -0.0842 | USP9X -0.166 | UniProt O00487 -0.0932
